Data from ChEMBL document CHEMBL3988442, “University of Dundee, Small-Polar-MMV Screening Library” (2021).
About 1,000 (1.4%) of roughly 69,000 compounds showed an effect of 50% or more. For the sample, strong results were picked, then their nearest neighbours and some compounds at random.

Test system: Leishmania donovani
Assay: Leishmania intramacrophage assay
Type: functional, organism-based
Design: scale not given: in the data most compounds retested in dose-response had high values

CCOc1ccc(NC(=O)N2CCNC(=O)C2)c(C(F)(F)F)c1
Percent Effect (30.3 µM, […]): -5.154%

c1ccc(OCCCN2CCOC(CNc3cccnn3)C2)cc1 (centres undefined)
Percent Effect (30 µM): 30.1%

CCc1nnc(CN(C)C(=O)C(CC)n2c(CC)nc3ccccc32)o1 (centres undefined)
Percent Effect (30.3 µM, […]): 37.19%

CC(=O)N1CC(=O)N(c2cnn(C)c2)CC12CCN(Cc1ccco1)C2 (centres undefined)
Percent Effect (30.3 µM, […]): 8.312%

CC(c1nc(C(C)(C)C)no1)N1CCN(C(=O)CN2CCOCC2)CC1 (centres undefined)
Percent Effect (30.3 µM, […]): 24.72%

CSC(C)(C)CNC(=O)NC1CCC1
Percent Effect (30.3 µM, […]): -4.731%

COc1ccccc1NC(=O)NCc1nnc(SC)n1C
Percent Effect (30.3 µM, […]): 56.86%

CSc1nnc(CNC(=O)Nc2ccccc2F)n1C
Percent Effect (30.3 µM, […]): 17.43%

CCc1ccccc1NC(=O)NCc1nnc(SC)n1C
Percent Effect (30.3 µM, […]): 23.33%

O=C(c1cnc2ccc(Cl)cc2c1NCc1ccco1)N1CCCCC1
Percent Effect (30.3 µM, […]): -0.01015%

Cc1nc(C)n(CC2CCCCN2CCOc2ccc(C#N)cc2)n1 (centres undefined)
Percent Effect (30 µM): 19.26%

COC(=O)NC1(C(=O)Nc2ccc(-c3ncc[nH]3)cc2)CCCC1
Percent Effect (30.3 µM, […]): 26.54%

CCc1noc(C2CCCCN2C(=O)c2cc(C)oc2C)n1 (centres undefined)
Percent Effect (30.3 µM, […]): -92.24%

Cc1ccc(C(=O)N2CCC3(CC2)COC(COc2ccccn2)C3)o1.O=C(O)C(F)(F)F (centres undefined)
Percent Effect (30 µM, 30.03 µM): -68.01%

Cc1ccc(C(=O)N2CCC3(CC2)COC(COc2cccnc2)C3)o1.O=C(O)C(F)(F)F (centres undefined)
Percent Effect (30.3 µM, […]): 59.81%

CCS(=O)(=O)N1CCC2(CC1)COC(COc1cccnc1)C2.O=C(O)C(F)(F)F (centres undefined)
Percent Effect (30.3 µM, […]): 15.1%

Cc1ccc(N2CCCC(NCC(=O)NC3CCOCC3)C2)nn1 (centres undefined)
Percent Effect (30 µM, 30.03 µM): 24.15%

CCc1nc(C2CCCN(c3nccc(N4CCCC4)n3)C2)no1 (centres undefined)
Percent Effect (30.3 µM, […]): 4.333%

CC(C)CCN1CC[C@H](c2nnc(Cc3c[nH]c4ccccc34)o2)C1
Percent Effect (30.3 µM, […]): 31.19%

CCOc1ccc(CN2CCC(c3nc(C)cc(C)n3)C2)cc1CO (centres undefined)
Percent Effect (30.3 µM, […]): 20.63%

COc1cc(-c2ccc(F)c3c2OC(CN)C3)cc(OC)c1OC (centres undefined)
Percent Effect (30.3 µM, […]): 19.84%

NCC1Cc2cccc(-c3ccc(O)c(F)c3)c2O1 (centres undefined)
Percent Effect (30.3 µM, […]): 31.37%

Cc1nc(-c2cc(F)c3c(c2)CC(CN)O3)c[nH]1 (centres undefined)
Percent Effect (30.3 µM, […]): 25.07%

Cc1nc(-c2cc(Cl)cc3c2OC(CN)C3)c[nH]1 (centres undefined)
Percent Effect (30.3 µM, […]): 27.22%

COc1cc(-c2cccc3c2OC(CN)C3)cc(OC)c1OC (centres undefined)
Percent Effect (30.3 µM, […]): 39.45%

COc1cccnc1-c1ccc(F)c2c1OC(CN)C2 (centres undefined)
Percent Effect (30.3 µM, […]): -22.62%

COc1c(F)cc(-c2cccc3c2OC(CN)C3)cc1F (centres undefined)
Percent Effect (30.3 µM, […]): 78.5%

COc1cc(-c2cccc3c2OC(CN)C3)ccc1O (centres undefined)
Percent Effect (30.3 µM, […]): 33.17%

NCC1Cc2cccc(-c3nccc(N4CCC(O)CC4)n3)c2O1 (centres undefined)
Percent Effect (30.3 µM, […]): 19.12%

COc1cc(OC)cc(-c2cccc3c2OC(CN)C3)c1 (centres undefined)
Percent Effect (30.3 µM, […]): 81.48%

COc1ccc(-c2cccc3c2OC(CN)C3)cc1F (centres undefined)
Percent Effect (30.3 µM, […]): 82.3%

COc1cc(C)c(-c2ccc(F)c3c2OC(CN)C3)cc1C (centres undefined)
Percent Effect (30.3 µM, […]): 82.34%

Cn1cnnc1C1CCCN(C(=O)c2cc(Cl)c(Cl)n2C)C1 (centres undefined)
Percent Effect (30 µM): 16.78%

Cc1ccc(N2CCCC(NCc3ccc4c(c3)OCCO4)C2)nn1 (centres undefined)
Percent Effect (30.3 µM, […]): -12.27%

CCCNC(=O)CCC(=O)N1CCC(c2n[nH]c(C3CC3)n2)CC1
Percent Effect (30.3 µM, […]): -11.33%

O=C1CCN(C(=O)NCc2ccccc2Oc2ccccc2)CCN1
Percent Effect (30.3 µM, […]): -11.56%

COc1ccc(CN2CCn3cc(CNC(=O)CC4CC4)nc3C2)cc1.O=C(O)C(F)(F)F
Percent Effect (30.3 µM, […]): -3.07%

CN1Cc2ccccc2CC1C(=O)N1CCN(CCS(C)(=O)=O)CC1 (centres undefined)
Percent Effect (30.3 µM, […]): -7.608%

COc1ccc(-c2nnsc2C(=O)N2CCC(C(N)=O)CC2)cc1
Percent Effect (30.3 µM, […]): -2.161%

O=c1[nH]cc(N2CCOCC2)c(=O)[nH]1
Percent Effect (30.3 µM, […]): -12.54%

O=C(O)C(F)(F)F.O=C(O)C(F)(F)F.O=c1ccc2c(n1CCN1CCCC1)CCN(Cc1ccoc1)CC2
Percent Effect (30 µM, 30.03 µM): 45%

O=C(O)C(F)(F)F.O=C(O)C(F)(F)F.O=c1ccc2c(n1Cc1cccnc1)CCN(Cc1ccoc1)CC2
Percent Effect (30.3 µM, […]): 52.28%

O=C(O)C(F)(F)F.O=C(O)C(F)(F)F.O=c1ccc2c(n1Cc1ccncc1)CCN(Cc1ccoc1)CC2
Percent Effect (30.3 µM, […]): 7.941%

CCN(CC)C(CNC(=O)c1ccnc(N(C)C)c1)c1ccsc1 (centres undefined)
Percent Effect (30.3 µM, […]): 1.995%

Cc1ccc(NC2CCN(C(=O)CCc3c(C)noc3C)CC2)nn1
Percent Effect (30 µM): 23.52%

O=C(O)c1ccccc1-c1c(-c2ccccc2)ncn1CC1CCCO1 (centres undefined)
Percent Effect (30.3 µM, […]): -1.472%

Oc1ccc(-c2c(-c3ccccc3)ncn2C[C@H]2CCCN2)cc1
Percent Effect (30.3 µM, […]): 51.83%

O=C(O)c1ccccc1-c1c(-c2ccccc2)ncn1C[C@H]1CCCN1
Percent Effect (30.3 µM, […]): 31.03%

CCc1ccc(C(COC)NC(=O)c2ccc(C(N)=O)cc2)o1 (centres undefined)
Percent Effect (30.3 µM, […]): 64.18%

CCc1ccc(C(COC)NC(=O)c2ccc(NC(C)=O)cc2)o1 (centres undefined)
Percent Effect (30.3 µM, […]): -4.032%

CCc1ccc(C(COC)NC(=O)c2ccc(O)nc2)o1 (centres undefined)
Percent Effect (30.3 µM, […]): -7.414%

NC(=O)CS(=O)(=O)Cc1csc(-c2ccccc2)n1
Percent Effect (30.3 µM, […]): 15.77%

Cc1nnsc1C(=O)NCCNS(=O)(=O)c1cccs1
Percent Effect (30.3 µM, […]): -23.26%

Cc1nc(C)n(C2CCCN(C(=O)c3sccc3C)C2)n1 (centres undefined)
Percent Effect (30 µM): 16.01%

CC(C)c1noc(CCNC(=O)NCC2Cc3ccccc3O2)n1 (centres undefined)
Percent Effect (30.3 µM, […]): -9.19%

Cc1cc(C)c(CNC(=O)NCC2Cc3ccccc3O2)c(=O)[nH]1 (centres undefined)
Percent Effect (30.3 µM, […]): 1.622%

CC(=O)NCCNC(=O)NCC1Cc2ccccc2O1 (centres undefined)
Percent Effect (30.3 µM, […]): 52.86%

NS(=O)(=O)CCNC(=O)c1cc(Br)c2c(c1)OCCO2
Percent Effect (30.3 µM, […]): -2.46%

CC(C)CC(=O)N1C[C@@H]2CCN(c3ncccn3)C[C@@H]2C1.O=C(O)C(F)(F)F
Percent Effect (30 µM, 30.03 µM): 12.14%

CC(C)(C)c1n[nH]cc1CNC1CCC(C(F)(F)F)CC1.Cl (centres undefined)
Percent Effect (30.3 µM, […]): -4.401%

COCCNC(=O)[C@@H]1CN(c2ncccn2)C[C@H]2OCC[C@H]21
Percent Effect (30.3 µM, […]): 9.036%

COCCNC(=O)[C@@H]1CN(c2cc(OC)ncn2)C[C@H]2OCC[C@H]21
Percent Effect (30.3 µM, […]): 7.324%

COCCNC(=O)[C@H]1CN(c2ncccn2)C[C@H]2OCC[C@@H]12
Percent Effect (30.3 µM, […]): 52.44%

CCC1CCC(N(Cc2cc(=O)n(C)c(=O)n2C)C2CC2)CC1 (centres undefined)
Percent Effect (30.3 µM, […]): 27.04%
